Results: the supplement of paper PMC3334620
Over roughly 33,000 sequences, “E-score (-0.5 to 0.5)” has its median near -0.036; the highest 2% begin near 0.37. The sample as a whole holds a higher share of the highest values than the screen did.

These sequences were tested against T1, Yer064c (UniProt P40041) (assay: PBM E-score (8-mer binding enrichment) (E-score (-0.5 to 0.5)); higher = stronger / more preferred TF binding). Settings: protein concentration: 200 nM; construct: GST-full length.
T1 sequence: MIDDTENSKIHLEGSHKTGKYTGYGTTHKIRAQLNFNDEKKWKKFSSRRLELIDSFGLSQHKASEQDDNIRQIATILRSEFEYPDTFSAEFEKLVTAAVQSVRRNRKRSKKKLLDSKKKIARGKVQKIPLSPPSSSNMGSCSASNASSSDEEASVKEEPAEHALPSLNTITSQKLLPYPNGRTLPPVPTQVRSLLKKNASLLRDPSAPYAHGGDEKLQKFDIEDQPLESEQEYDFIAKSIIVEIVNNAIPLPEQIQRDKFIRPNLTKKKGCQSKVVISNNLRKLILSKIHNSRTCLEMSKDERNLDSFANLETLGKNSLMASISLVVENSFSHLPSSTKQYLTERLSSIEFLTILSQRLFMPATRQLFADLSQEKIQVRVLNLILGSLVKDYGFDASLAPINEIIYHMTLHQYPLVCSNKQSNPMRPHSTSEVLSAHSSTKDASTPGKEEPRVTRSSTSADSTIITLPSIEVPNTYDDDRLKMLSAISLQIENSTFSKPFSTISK
Description: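 Universal 'all 10-mer' protein binding microarrays (Agilent AMADID 015681) probed with GST-tagged S. cerevisiae TFs (full-length or DBD) made by in vitro transcription/translation (PURExpress), about 100-200 nM. Bound TF was detected with fluorescent anti-GST. Each ungapped 8-mer (which stands for itself and its reverse complement) is scored by the PBM enrichment score (E-score), a modified Wilcoxon-Mann-Whitney statistic from -0.5 to +0.5, computed with the Universal PBM Analysis Suite. Scale: above 0.35 generally sequence-specific binding.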

Row | Sequence | PBM E-score
1 | CAAATTTG | 0.13
2 | ACAAGGGA | -0.248
3 | GGTCGTGA | -0.0505
4 | GAGAGTCC | 0.256
5 | GCCACTCC | -0.128
6 | CCAGTCAC | 0.313
7 | GGGAGCTA | -0.13
8 | TCAAGTCA | 0.379
9 | GAGTCGGC | 0.412
10 | CGCAATCA | 0.302
11 | GAAGCGGA | -0.189
12 | AATGCTCA | 0.0674
13 | GACCGGTC | -0.369
14 | ATTGATCC | 0.0238
15 | CGGGCACA | -0.212
16 | AAGACACA | 0.0498
17 | CGGTAGTA | 0.0891
18 | GGTCCATA | -0.194
19 | CAGTCAGC | 0.406
20 | ACATAGTG | 0.0787
21 | ACGATTAC | 0.185
22 | CTGGTTAA | 0.162

Row | Sequence | PBM E-score
23 | ATATACTC | 0.103
24 | CTGACTCC | 0.46
25 | CGGACTCC | 0.191
26 | GTCCTCGA | 0.197
27 | AGGCCGCA | -0.226
28 | ATTAGTCG | 0.41
29 | TAATGCTA | 0.15
30 | GGGAGACC | -0.259
31 | GCTGATTA | 0.392
32 | ACTCAGTG | 0.251
33 | CTTTAGAC | 0.108
34 | AAGTCAAT | 0.305
35 | AATCAGTG | 0.239
36 | GATTCAAA | 0.371
37 | CCGGAGTA | 0.0206
38 | GGTCAAGA | -0.0401
39 | ACGATTAA | 0.26
40 | AGGTCATG | 0.17
41 | GTAGTAAC | 0.0921
42 | AGACTATC | 0.35
43 | ATGGTGCC | -0.358
44 | CGTACGTC | -0.241

Row | Sequence | PBM E-score
45 | ATTGACCA | -0.0765
46 | GACTAGGA | 0.376
47 | AAGTCAAC | 0.367
48 | ATGATTTC | 0.403
49 | AGAAGTCG | 0.207
50 | AATCGCTC | 0.211
51 | CCTGACGC | -0.133
52 | AACTACTC | 0.199
53 | AGCAGTCG | 0.065
54 | GGTCATGA | 0.255
55 | ACGCACGG | -0.192
56 | CGGAGTTA | -0.0037
57 | AGAGAGGG | -0.162
58 | AGATCTTA | 0.137
59 | AGGACTTA | 0.234
60 | AAGTGCAG | 0.0456
61 | ATATCTCA | 0.0798
62 | ACATACAC | 0.0835
63 | ATTGGGAC | 0.0416
64 | CTCGAGAC | 0.163
65 | CCCGACTA | 0.314
66 | AATCAGTC | 0.368

Row | Sequence | PBM E-score
67 | GAACTCAA | 0.145
68 | ACCAGCGG | -0.133
69 | GTTGTCGA | -0.158
70 | GGTGTCGA | 0.046
71 | ATGTAGTA | 0.0442
72 | AGTCAATG | 0.377
73 | ACATCACA | -0.0462
74 | GACGTTCA | -0.12
75 | CATAACCA | 0.071
76 | ACACGACC | -0.0158
77 | AAGTGACC | -0.00564
78 | TGTCAGAA | -0.00325
79 | ATATTGGC | -0.228
80 | CCGCACCA | 0.017
81 | AATTAGTC | 0.446
82 | ACATGAGA | 0.284
83 | AGGCTACG | -0.232
84 | ATTTCATA | -0.0227
85 | CCGACTCG | 0.296
86 | GCTACCAA | -0.00248
